Among all 5,500 compounds or so, about 2,000 (36%) were called active. About 18% were inconclusive and are not listed. No stated cut-off is given here; in the data, active means normalized growth mostly below about 0.91 (no sharp cut-off); inconclusive means no clear call, values can overlap the other calls; inactive means mostly above about 0.92. The list shows a part of the results.
Assay: chemical genetic growth profiling, strain panel (AID 1159580);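 further: tested at 20 µM; growth read once vehicle control cultures reached saturation at 30 °C; 1 = growth at the plate median or of vehicle wells; lower values mean less growth of the strain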
Details: growth OD

Measured: normalized growth

CN1CC(CO)=C[C@@H]2c3cccc4[nH]cc(c34)C[C@H]21
inactive: S. cerevisiae deletion strains, locus YAL013W, strain DEP1, active compounds read low 0.994 | S. cerevisiae deletion strains, locus YBR021W, strain FUR4, active compounds read low 1.02 | S. cerevisiae deletion strains, locus YBR229C, strain ROT2, active compounds read low 0.967 | S. cerevisiae deletion strains, locus YCL029C, strain bik1, active compounds read low 1.01 | S. cerevisiae deletion strains, locus YDL035C, strain GPR1, active compounds read low 0.99 | S. cerevisiae deletion strains, locus YDL074C, strain BRE1, active compounds read low 0.957 | S. cerevisiae deletion strains, locus YDL101C, strain DUN1, active compounds read low 0.97 | S. cerevisiae deletion strains, locus YDL134C, strain PPH21, active compounds read low 0.998 | S. cerevisiae deletion strains, locus YDL185W, strain tfp1, active compounds read low 0.982 | S. cerevisiae deletion strains, locus YDL192W, strain arf1, active compounds read low 1.01 | S. cerevisiae deletion strains, locus YDR101C, strain arx1, active compounds read low 1.01 | S. cerevisiae deletion strains, locus YDR150W, strain NUM1, active compounds read low 0.991 | S. cerevisiae deletion strains, locus YDR162C, strain NBP2, active compounds read low 0.964 | S. cerevisiae deletion strains, locus YDR318W, strain mcm21, active compounds read low 1.02 | S. cerevisiae deletion strains, locus YDR388W, active compounds read low 1.01 | S. cerevisiae deletion strains, locus YDR502C, strain sam2, active compounds read low 0.993 | S. cerevisiae deletion strains, locus YEL061C, strain CIN8, active compounds read low 0.995 | S. cerevisiae deletion strains, locus YER110C, active compounds read low 1.01 | S. cerevisiae deletion strains, locus YER155C, strain BEM2, active compounds read low 1.01 | S. cerevisiae deletion strains, locus YER167W, strain BCK2, active compounds read low 1.01 | S. cerevisiae deletion strains, locus YGL078C, strain dbp3, active compounds read low 0.997 | S. cerevisiae deletion strains, locus YGL086W, strain mad1, active compounds read low 1.01 | S. cerevisiae deletion strains, locus YGL248W, strain PDE1, active compounds read low 0.988 | S. cerevisiae deletion strains, locus YGR078C, strain PAC10, active compounds read low 0.977 | S. cerevisiae deletion strains, locus YGR135W, strain pre9, active compounds read low 0.985 | S. cerevisiae deletion strains, locus YGR229C, strain SMI1, active compounds read low 0.992 | S. cerevisiae deletion strains, locus YGR252W, strain gcn5, active compounds read low 1.05 | S. cerevisiae deletion strains, locus YHR030C, strain SLT2, active compounds read low 1.01 | S. cerevisiae deletion strains, locus YHR079C, strain IRE1 (second series), active compounds read low 1.01 | S. cerevisiae deletion strains, locus YHR094C, strain hxt1, active compounds read low 1.01 | S. cerevisiae deletion strains, locus YHR129C, strain ARP1, active compounds read low 1.01 | S. cerevisiae deletion strains, locus YHR200W, strain rpn10, active compounds read low 1.01 | S. cerevisiae deletion strains, locus YIL066C, strain RNR3, active compounds read low 0.983 | S. cerevisiae deletion strains, locus YIL073C, strain SPO22, active compounds read low 1.05 | S. cerevisiae deletion strains, locus YIL125W, strain kgd1, active compounds read low 0.996 | S. cerevisiae deletion strains, locus YIR030C, strain dcg1, active compounds read low 1 | S. cerevisiae deletion strains, locus YJL095W, strain BCK1, active compounds read low 0.995 | S. cerevisiae deletion strains, locus YJL134W, strain LCB3, active compounds read low 0.989 | S. cerevisiae deletion strains, locus YJL168C, strain set2, active compounds read low 0.998 | S. cerevisiae deletion strains, locus YJL187C, strain SWE1 (second series), active compounds read low 0.975 | S. cerevisiae deletion strains, locus YJR043C, strain POL32, active compounds read low 1.03 | S. cerevisiae deletion strains, locus YJR075W, strain HOC1, active compounds read low 0.945 | S. cerevisiae deletion strains, locus YKL009W, strain mrt4, active compounds read low 1.01 | S. cerevisiae deletion strains, locus YKL068W, active compounds read low 0.999 | S. cerevisiae deletion strains, locus YKL085W, strain MDH1 (second series), active compounds read low 1.02 | S. cerevisiae deletion strains, locus YKL085W, strain MDH1, active compounds read low 1.02 | S. cerevisiae deletion strains, locus YKL190W, strain CNB1, active compounds read low 0.994 | S. cerevisiae deletion strains, locus YKR001C, strain vps1, active compounds read low 1.02 | S. cerevisiae deletion strains, locus YLR039C, strain RIC1, active compounds read low 0.954 | S. cerevisiae deletion strains, locus YLR058C, strain SHM2, active compounds read low 0.982 | S. cerevisiae deletion strains, locus YLR102C, strain apc9, active compounds read low 1 | S. cerevisiae deletion strains, locus YLR262C, strain YPT6, active compounds read low 0.957 | S. cerevisiae deletion strains, locus YLR268W, strain sec22, active compounds read low 0.975 | S. cerevisiae deletion strains, locus YLR330W, strain CHS5, active compounds read low 1 | S. cerevisiae deletion strains, locus YLR342W, strain FKS1 (second series), active compounds read low 1.03 | S. cerevisiae deletion strains, locus YLR371W, strain rom2, active compounds read low 1.01 | S. cerevisiae deletion strains, locus YLR418C, strain cdc73, active compounds read low 0.966 | S. cerevisiae deletion strains, locus YML016C, strain PPZ1, active compounds read low 1 | S. cerevisiae deletion strains, locus YML032C, strain rad52, active compounds read low 1.01 | S. cerevisiae deletion strains, locus YML124C, strain tub3, active compounds read low 1.01 | S. cerevisiae deletion strains, locus YMR078C, strain ctf18, active compounds read low 1.01 | S. cerevisiae deletion strains, locus YMR223W, strain ubp8, active compounds read low 1.02 | S. cerevisiae deletion strains, locus YMR263W, strain SAP30, active compounds read low 0.955 | S. cerevisiae deletion strains, locus YMR307W, strain GAS1, active compounds read low 1.06 | S. cerevisiae deletion strains, locus YNL067W, strain RPL9B, active compounds read low 0.987 | S. cerevisiae deletion strains, locus YNL128W, strain TEP1, active compounds read low 0.939 | S. cerevisiae deletion strains, locus YNL153C, strain GIM3, active compounds read low 0.975 | S. cerevisiae deletion strains, locus YNL233W, strain BNI4, active compounds read low 0.99 | S. cerevisiae deletion strains, locus YNL250W, strain rad50, active compounds read low 0.988 | S. cerevisiae deletion strains, locus YNL271C, strain bni1, active compounds read low 1.01 | S. cerevisiae deletion strains, locus YNL298W, strain CLA4, active compounds read low 1.01 | S. cerevisiae deletion strains, locus YNL307C, strain MCK1, active compounds read low 1.02 | S. cerevisiae deletion strains, locus YNL322C, strain KRE1, active compounds read low 0.982 | S. cerevisiae deletion strains, locus YNR052C, strain pop2, active compounds read low 1.01 | S. cerevisiae deletion strains, locus YOL006C, strain TOP1, active compounds read low 0.983 | S. cerevisiae deletion strains, locus YOL012C, strain htz1 1.85 | S. cerevisiae deletion strains, locus YOL147C, strain pex11, active compounds read low 1.01 | S. cerevisiae deletion strains, locus YOR061W, strain CKA2, active compounds read low 0.963 | S. cerevisiae deletion strains, locus YOR069W, strain VPS5, active compounds read low 1 | S. cerevisiae deletion strains, locus YOR136W, strain idh2, active compounds read low 1.01 | S. cerevisiae deletion strains, locus YOR144C, strain elg1, active compounds read low 1.01 | S. cerevisiae deletion strains, locus YOR184W, strain ser1, active compounds read low 1.02 | S. cerevisiae deletion strains, locus YOR316C, strain cot1, active compounds read low 1 | S. cerevisiae deletion strains, locus YPL055C, strain LGE1, active compounds read low 0.938 | S. cerevisiae deletion strains, locus YPL241C, strain CIN2, active compounds read low 0.997 | S. cerevisiae deletion strains, locus YPR119W, strain clb2, active compounds read low 1.01 | S. cerevisiae deletion strains, locus YPR141C, strain kar3, active compounds read low 0.998 | S. cerevisiae deletion strains, locus YPR163C, strain tif3, active compounds read low 1.01 | S. cerevisiae deletion strains, locus YPR167C, strain met16, active compounds read low 0.996 | S. cerevisiae deletion strains, strain wtn01, active compounds read low 0.995 | S. cerevisiae strains, strain wild type, active compounds read low 0.99
